Assay outcomes (PubChem BioAssay)
Hits are enriched below; roughly 1.8% of the tested compounds scored in any of these assays.
VHR inh abs = DUSP3 (human) phosphatase inhibition. P51452. recombinant VHR phosphatase, pNPP absorbance. inhibition, % at 13.3 µM. hit rate 0.52% among 290,000. AID 1654; in the data active means inhibition above about 50%
Target sequence (P51452 whole entry, looked up): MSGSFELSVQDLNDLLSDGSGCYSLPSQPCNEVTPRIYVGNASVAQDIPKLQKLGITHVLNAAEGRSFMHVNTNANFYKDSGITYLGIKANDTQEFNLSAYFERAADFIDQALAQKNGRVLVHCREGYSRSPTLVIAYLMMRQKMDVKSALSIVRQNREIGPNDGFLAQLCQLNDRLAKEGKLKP
Sa ugtP lethal = compounds lethal to S. aureus RN4220 ugtP deletion mutant. OD600 growth, 16 h. growth inhibition, % (concentration not given with the values). AID 1259309. hit rate 0.54% among 330,000; in the data active means growth inhibition above about 68%
PriA SSB inh = K. pneumoniae PriA-SSBct interaction inhibition; AlphaScreen SSBct-PriA binding, biotinylated peptide; inhibition, % at 33 µM; hit rate 0.6% among 430,000; in the data active means inhibition mostly above about 37%, no sharp cut-off; inactive means mostly below about 20%
Mtb hypoxia inh = Mtb hypoxia fluorescent reporter inhibition; M. tuberculosis hypoxia-regulated fluorescent reporter, fluorescence; hit rate 0.1% among 300,000; fluorescence inhibition, % (test concentration not listed); in the data active means fluorescence inhibition mostly above about 23%, no sharp cut-off; inactive means mostly below about 17%
RN4220 kill = S. aureus RN4220 growth inhibition. inhibition, % (test concentration not listed). OD600, 16 h. hit rate 0.33% among 330,000. AID 1259311; in the data active means inhibition above about 85%
PfHsp40 yeast = compounds rescuing yeast from Plasmodium falciparum HSP40 toxicity; S. cerevisiae expressing PfHsp40, growth rescue, ATP luminescence; growth rescue, % at 12.5 µM; hit rate 0.68% among 340,000; AID 504582; in the data active means growth rescue above about 28%, passing the limit was not always enough; inconclusive means no clear call, values can overlap the other calls;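 further: yeast W303a lacking pdr1 and pdr3 grown in galactose medium; growth measured after three days at 30 °C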
Large screens that a line does not name were inactive; ! = a repeat was not active.

N/C(=N\OC(=O)c1ccc2ccccc2c1)c1ccccc1Cl	PfHsp40 yeast 87 (no result: PriA SSB inh)
CCN(CC)c1ccc(/C=C/c2ccc3ccc(OC)cc3[n+]2CC)cc1	Sa ugtP lethal 99, RN4220 kill 100, PfHsp40 yeast 321 (not shown: Mtb hypoxia inh)
COc1ccc2sc(N(CCCN(C)C)C(=O)c3ccc(S(=O)(=O)N4CCCc5ccccc54)cc3)nc2c1	PriA SSB inh 36! (no result: VHR inh abs)
O=C(CSc1nnc(-c2ccccc2)o1)N1CCCCC1	none (not shown: Mtb hypoxia inh)
COc1ccc(OC)c(CCNC(=O)C(C)n2nc(C)c3c(C)n(-c4ccc(C)cc4)nc3c2=O)c1 (stereo unspecified)	VHR inh abs 56
Cc1onc(-c2ccccc2Cl)c1C(=O)NN=C(N)COc1ccc(Cl)cc1	none (no result: VHR inh abs, PfHsp40 yeast)
O=C(c1cc(-c2ccco2)[nH]n1)N1CCC(S(=O)(=O)c2ccccc2)CC1	none (no result: VHR inh abs, Sa ugtP lethal, Mtb hypoxia inh, RN4220 kill, PfHsp40 yeast)
Cn1nnn(-c2ccc(NS(=O)(=O)c3ccc(OC(F)(F)F)cc3)cc2)c1=O	none (no result: VHR inh abs, Sa ugtP lethal, Mtb hypoxia inh, RN4220 kill, PfHsp40 yeast)
CC(=O)C(=NNc1ccc(Cl)cc1Cl)Sc1cccc2cccnc12	Sa ugtP lethal 85, PriA SSB inh 73 (no result: VHR inh abs, PfHsp40 yeast)
CCC[C@@H](CN1CCC[C@H]1CN1C(N)=NC[C@H]1C(C)C)N1C[C@@H]([C@H](C)CC)N(CCCC2CCCC2)C1=N	none (no result: VHR inh abs)
CCCCS(C)=NS(=O)(=O)c1ccc(C)cc1 (stereo unspecified)	none (no result: VHR inh abs, Sa ugtP lethal, Mtb hypoxia inh, RN4220 kill, PfHsp40 yeast)
CCN(CC)S(=O)(=O)c1cccc(C(=O)N/N=C/c2ccc(O)c(O)c2O)c1	PfHsp40 yeast 202 (no result: Sa ugtP lethal, PriA SSB inh, Mtb hypoxia inh, RN4220 kill)
COc1ccc(C)cc1N(C(=O)c1ccco1)C(C(=O)NC1CCCC1)c1ccc(N2CCOCC2)cc1 (stereo unspecified)	VHR inh abs 52
Cc1cc(C)c2sc(N(CCN(C)C)C(=O)c3cccs3)nc2c1	none (no result: VHR inh abs, Sa ugtP lethal, Mtb hypoxia inh, RN4220 kill, PfHsp40 yeast)
CCN(CC)CCOC(=O)c1ccc(NC(=O)CCCN2C(=O)/C(=C\c3cccs3)SC2=S)cc1	PriA SSB inh 42
CC1CCCN(C(=O)CSc2nnc(-c3cccs3)o2)C1 (stereo unspecified)	Mtb hypoxia inh 51.2
CCN(Cc1ccccc1)S(=O)(=O)c1ccc(C(=O)N(CCCN(C)C)c2nc3cc(OC)ccc3s2)cc1	PriA SSB inh 51! (no result: VHR inh abs)
C#CCONC(=O)c1cc(OCC(F)(F)F)ccc1OCC(F)(F)F	VHR inh abs 53
C/[N+]([O-])=C/c1ccnc2c1ccc1cccnc12	PriA SSB inh 148.5 (no result: VHR inh abs, Sa ugtP lethal, Mtb hypoxia inh, RN4220 kill, PfHsp40 yeast)
Cc1[nH]nc(SCC(=O)N2CCCCCC2)c1[N+](=O)[O-]	PfHsp40 yeast 49.1
c1cnc2c(SCc3ccncc3)cccc2c1	none (no result: VHR inh abs, Sa ugtP lethal, Mtb hypoxia inh, RN4220 kill, PfHsp40 yeast)
CC(Sc1ccc(Cl)cc1)C(=O)NCC(c1ccco1)N1CCCCC1 (stereo unspecified)	PfHsp40 yeast 35 (no result: VHR inh abs)
CC(=O)c1cccc(Oc2cc(NN3CCCCC3)c([N+](=O)[O-])cc2[N+](=O)[O-])c1	PriA SSB inh 45.0
O=C(O)CN1C(=O)/C(=C/c2ccc(-c3ccccc3F)o2)SC1=S	none (no result: VHR inh abs, Sa ugtP lethal, Mtb hypoxia inh, RN4220 kill, PfHsp40 yeast)
COc1ccccc1NC(=O)NNC(=O)CCN1CCOCC1	VHR inh abs 57
CN(CC(=O)Nc1ccccc1Br)C(=O)c1ccccc1Sc1ccccc1C#N	Mtb hypoxia inh 25 (no result: VHR inh abs)
COc1ccc(OC)c2sc(N(CCN(C)C)C(=O)c3ccc4ccccc4c3)nc12	PriA SSB inh 54 (no result: Sa ugtP lethal, Mtb hypoxia inh, RN4220 kill)
N#CCSc1cccc2cccnc12	PriA SSB inh 84 (no result: VHR inh abs, Sa ugtP lethal, Mtb hypoxia inh, RN4220 kill, PfHsp40 yeast)
CC(CC(=O)NCc1ccco1)=NNC(=O)CC#N	none (no result: VHR inh abs, PfHsp40 yeast)
COC(=O)c1cccc2nc3c(C(C)O)cccc3nc12 (stereo unspecified)	PriA SSB inh 42 (no result: Mtb hypoxia inh)
CC(=O)N(c1ccccc1C)C1CCCC1	none
COc1ccc(NC(=O)N[C@H]2CC(=O)N(c3ccc4c(c3)OCCO4)C2)c(OC)c1	none (no result: VHR inh abs, Sa ugtP lethal, Mtb hypoxia inh, RN4220 kill, PfHsp40 yeast)
Cc1cc(OCC(=O)N2CCN(c3ccc(F)cc3)CC2)nc(-c2ccc(F)cc2)n1	none (no result: VHR inh abs, Sa ugtP lethal, Mtb hypoxia inh, RN4220 kill, PfHsp40 yeast)
CC(=CC(=O)c1ccc(F)cc1)Nc1ccc(N2CCOCC2)cc1	none (no result: VHR inh abs, Sa ugtP lethal, Mtb hypoxia inh, RN4220 kill, PfHsp40 yeast)
N#Cc1c(-c2ccccc2)c(-c2ccccc2)nn(CC(=O)NNC(=O)Nc2ccc(Cl)c(Cl)c2)c1=O	PriA SSB inh 52
O=C(NC(=S)NCc1ccccc1)c1ccccc1F	none
O=S(=O)(NC[C@H](O)c1csc2ccccc12)c1ccc(-n2cccn2)cc1	none (no result: VHR inh abs, Sa ugtP lethal, Mtb hypoxia inh, RN4220 kill, PfHsp40 yeast)
Cc1ncc(C[n+]2csc(CCOC(=O)CC34CC5CC(CC(C5)C3)C4)c2C)c(N)n1	none
C=CCn1cc(C=NNc2nc3ccccc3[nH]2)c2ccccc21	PriA SSB inh 61.4 (no result: VHR inh abs, PfHsp40 yeast)
COc1ccc(C=NNC(=O)CC(=O)NC2CCCCC2)cc1	none (no result: VHR inh abs, PfHsp40 yeast)
CC(C)CCNC(=O)C(=O)Nc1cccc(N2CCCS2(=O)=O)c1	none (no result: VHR inh abs, Sa ugtP lethal, Mtb hypoxia inh, RN4220 kill, PfHsp40 yeast)
COC(=O)c1ccc(OCC(O)CN2CCN(c3cccc(C(F)(F)F)c3)CC2)cc1 (stereo unspecified)	none (no result: VHR inh abs, Sa ugtP lethal, Mtb hypoxia inh, RN4220 kill, PfHsp40 yeast)
COc1ccc(S(=O)(=O)N2CCN(C(=O)C3CC(=O)N(c4ccccc4F)C3)CC2)cc1OC (stereo unspecified)	Mtb hypoxia inh 31 (no result: VHR inh abs)
O=C(ONc1ccc(N=NC(=O)c2ccccc2O)cc1)c1ccccc1	VHR inh abs 52.1
CN(C)C(CNS(=O)(=O)c1ccc2c(c1)CCCC2)c1ccccc1 (stereo unspecified)	none (no result: VHR inh abs, Sa ugtP lethal, Mtb hypoxia inh, RN4220 kill, PfHsp40 yeast)
CN(C)CCCN(C(=O)c1sc2ccccc2c1Cl)c1nc2c(F)cccc2s1	none
c1ccc(COc2ccc(OCCCCN3CCCCC3)cc2)cc1	none
CC1CCN(c2oc(-c3ccccc3Cl)nc2C#N)CC1	PriA SSB inh 49 (no result: Mtb hypoxia inh)
